HCV NS3h FP: hepatitis C NS3 helicase inhibition, primary screen; inhibition, % at 100 µM; 1.6% of 16,000 active; NS3h Cy5-dT15 DNA binding, fluorescence polarization;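 active = inhibition above the average over every tested compound plus 3 SD, cut at about 40% in these data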
Cy5 interf NS3h: Cy5 fluorescence interference, HCV helicase counter-screen. Cy5-dT15 DNA with NS3h; actives lie on both sides; signal over control mean, under 1 quenches. fluorescence interference ratio at 100 µM. 6% of 16,000 active;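 active = compound fluorescence over control fluorescence at most 0.8, a quencher, or at least a set upper limit, an enhancer; inactive = ratio between 0.8 and the set upper limit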
The depositor's hits bear a star. Compounds with a hit are over-represented: about 6.8% of the library has one in this group of screens.

SMILES | HCV NS3h FP | Cy5 interf NS3h
COc1ccccc1-n1cnc2cc(Nc3nnc(C)c4ccccc34)ccc21 | -2 | 0.93
Cc1ccccc1N1C(=O)/C(=C/c2cc(C)n(-c3cccnc3)c2C)C(=O)NC1=S | 10 | 0.97
O=c1[nH]nc(Cc2nc3ccccc3s2)c2ccccc12 | 9 | 1.2
CN(C)CCNC(=O)c1ccc(F)cc1 | 12 | 1
O=C1C2C3CCC(O3)C2C(=O)N1c1ccccc1 (centres undefined) | -1 | 1
O=C(O)c1ccccc1NC1=C(Cl)C(=O)N(c2cccc(Cl)c2)C1=O | 8 | 1.1
O=P(O)(O)CP(=O)(c1ccccc1)c1ccccc1 | 7 | 0.76*
CCOc1ccc(C(=O)Nc2ccc(NC(=O)CC)cc2)cc1Cl | 16 | 0.73*
O=C1C2C3C=CC(C4CC34)C2C(=O)N1c1ccc(Cl)cc1 (centres undefined) | -4 | 0.92
CCOc1ccc(/C=C2/C(=O)NC(=O)N(c3ccc(OC)cc3)C2=O)c(OCC)c1 | 35 | 0.91
Cc1ccc(-c2[nH]n3c(=O)cc(-c4ccc([N+](=O)[O-])cc4)nc3c2C)cc1 | -6 | 0.79*
COc1ccc(N(CC(=O)NCC(C)C)S(=O)(=O)c2ccc(C)cc2)cc1 | 4 | 1
Cc1ccc(C(=O)COc2cc(OCC(=O)c3ccc(C)cc3)c3c(C)cc(=O)oc3c2)cc1 | 2 | 0.66*
CC1CCN(Cn2[nH]c(=O)ccc2=O)CC1 | -15 | 1.1
CC(=O)Nc1ccc(NC(=S)NC(NC(=O)c2ccc(C)cc2)C(Cl)(Cl)Cl)cc1 (centres undefined) | 6 | 0.67*
CC1=C(C(=O)Nc2ccccc2Cl)C(c2cccc3ccccc23)NC(=O)N1 (centres undefined) | 14 | 1
CCc1ccc(NC(=O)C(=O)NCCc2ccc(F)cc2)cc1 | 2 | 0.69*
O=S(=O)(NOCc1ccccc1)c1ccccc1 | -13 | 0.95
COC(=O)c1ccccc1NC(=O)c1cc2nc(-c3ccccc3)cc(C)n2n1 | 14 | 0.73*
O=C1NC(=O)N(c2ccc(Cl)cc2)C(=O)/C1=C\c1ccc(-c2ccccc2[N+](=O)[O-])o1 | 1 | 1
CC(=O)CC(=O)Nc1ccc(Cl)cn1 | 5 | 1
O=C1/C(=C/c2ccc(I)o2)SC(=S)N1Cc1ccccc1 | 7 | 0.66*
COc1ccc(C2C(=C(O)c3ccc(C)cc3)C(=O)C(=O)N2c2ncc(S(=O)(=O)c3ccc([N+](=O)[O-])cc3)s2)cc1 (centres undefined) | 14 | 0.84
COc1ccc(C2NC(c3ccc(OC)cc3)C(c3ccccc3)C(=O)C2c2ccccc2)cc1 (centres undefined) | 18 | 0.72*
O=C(NC12CCC(O)C(SC1)/C2=N\O)c1ccccc1 (centres undefined) | -11 | 1
SMILES | HCV NS3h FP | Cy5 interf NS3h
O=C1N/C(=N/N=C\c2ccccc2O)SC1Cc1cccc(C(F)(F)F)c1 (centres undefined) | 6 | 1.1
O=C(Nc1ccc(Cl)c(Cl)c1)Nc1nnc(CSCc2ccccc2)s1 | 0 | 1
O=[N+]([O-])c1cccc(-c2ccc(CO)o2)c1 | -3 | 0.95
CCCS(=O)(=O)c1c(S(=O)(=O)CCC)c2c(N)cccn2c1C(=O)c1ccc(OC)cc1 | 18 | 0.66*
O=C(OCc1ccccc1)Sc1nnc(-c2ccc(Br)cc2)o1 | 14 | 0.78*
O=C(CC(Nc1ccc(Br)cc1)c1ccc(F)cc1)c1ccccc1 (centres undefined) | 11 | 0.98
COC(=O)c1ccc(C(=O)OC)c(NC(=O)COc2ccc(C)cc2C(C)(C)C)c1 | 3 | 0.99
COc1ccc(C(O)(CNCc2ccccc2)c2ccc(Br)cc2)cc1 (centres undefined) | 16 | 0.73*
O=C1NC(=S)N(c2cccc(Br)c2)C(=O)/C1=C/c1ccc(O)c(Cl)c1 | -5 | 1.2
COCC(=O)Nc1nc2ccccc2s1 | -2 | 0.67*
O=C1C(=O)N(c2cccc(Cl)c2)C(c2cccc(F)c2)C1=C(O)c1ccccc1 (centres undefined) | 4 | 0.91
O=C(CSc1cc(Cl)ccc1Cl)Nc1cccc([N+](=O)[O-])c1 | 9 | 0.98
COc1ccc(NC(=O)c2cc([N+](=O)[O-])ccc2Cl)c(OC)c1 | -7 | 1
CCOC(=O)c1c(N)sc(C(=O)Nc2cccc(Cl)c2)c1C | 16 | 0.95
CCOC(=O)c1c(C)oc2ccc(OCc3cccc(F)c3)cc12 | 14 | 0.88
O=C(Nc1ccc(N2CCOCC2)cc1)c1ccc2c(c1)OCCO2 | -4 | 1
COc1ccc(-c2nn3c(-c4ccc(OC)c(OC)c4)nnc3s2)cc1OC | 10 | 1.3*
COc1ccc(/C=C2/N=C(c3cccc(C)c3)N(c3ccc(O)cc3)C2=O)cc1OC | 7 | 1
C=CCCCC(=O)Nc1ccc(-c2ccc(NC(=O)CCCC=C)cc2)cc1 | 8 | 0.94
CC(=C(C#N)C#N)c1ccc2c(c1)OCCO2 | 2 | 0.97
Cc1cc(C)cc(NC(=O)c2ccc(F)cc2)c1 | 12 | 1
COc1ccccc1OCCNc1cc(Cl)ccc1[N+](=O)[O-] | 3 | 1
